Data on two molecules can be found in ChEMBL document CHEMBL2218924, “A broad activity screen in support of a chemogenomic map for kinase signalling research and drug discovery” (Biochem J, 2013).

Test [1] has as its target Serine/threonine-protein kinase PLK2 (Homo sapiens) (UniProt Q9NYY3). Particulars: at 1 µM.
For test [2] the target is unchanged. To be noted: at 10 µM.
In test [3] the target is Tyrosine-protein kinase SYK (Homo sapiens) (UniProt P43405). Particulars: at 10 µM.
Test [4] deals with T1, Mitogen-activated protein kinase kinase kinase 7 (Homo sapiens) (UniProt O43318).
T1 sequence (whole entry): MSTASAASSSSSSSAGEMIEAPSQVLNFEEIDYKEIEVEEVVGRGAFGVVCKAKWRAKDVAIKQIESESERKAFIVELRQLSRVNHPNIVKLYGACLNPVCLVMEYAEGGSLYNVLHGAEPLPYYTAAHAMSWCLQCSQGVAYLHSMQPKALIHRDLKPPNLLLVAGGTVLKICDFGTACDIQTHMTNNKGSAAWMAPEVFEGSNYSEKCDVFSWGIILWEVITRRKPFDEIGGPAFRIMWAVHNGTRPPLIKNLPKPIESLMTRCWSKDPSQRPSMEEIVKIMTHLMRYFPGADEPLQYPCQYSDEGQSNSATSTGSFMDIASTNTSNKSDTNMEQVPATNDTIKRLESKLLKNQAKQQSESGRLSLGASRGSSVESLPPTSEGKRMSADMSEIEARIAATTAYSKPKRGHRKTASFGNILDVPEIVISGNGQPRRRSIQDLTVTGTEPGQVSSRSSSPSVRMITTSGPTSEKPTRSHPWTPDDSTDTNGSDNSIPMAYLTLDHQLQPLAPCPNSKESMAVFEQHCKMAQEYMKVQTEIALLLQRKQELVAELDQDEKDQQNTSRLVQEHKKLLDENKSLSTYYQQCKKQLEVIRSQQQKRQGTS
To be noted: at 1 µM.

The target in test [5] is T1, Mitogen-activated protein kinase kinase kinase 7 (Homo sapiens). Particulars: at 10 µM.
Test [6] has as its target T2, Serine/threonine-protein kinase TAO3 (Homo sapiens) (UniProt Q9H2K8).
T2 sequence (whole entry): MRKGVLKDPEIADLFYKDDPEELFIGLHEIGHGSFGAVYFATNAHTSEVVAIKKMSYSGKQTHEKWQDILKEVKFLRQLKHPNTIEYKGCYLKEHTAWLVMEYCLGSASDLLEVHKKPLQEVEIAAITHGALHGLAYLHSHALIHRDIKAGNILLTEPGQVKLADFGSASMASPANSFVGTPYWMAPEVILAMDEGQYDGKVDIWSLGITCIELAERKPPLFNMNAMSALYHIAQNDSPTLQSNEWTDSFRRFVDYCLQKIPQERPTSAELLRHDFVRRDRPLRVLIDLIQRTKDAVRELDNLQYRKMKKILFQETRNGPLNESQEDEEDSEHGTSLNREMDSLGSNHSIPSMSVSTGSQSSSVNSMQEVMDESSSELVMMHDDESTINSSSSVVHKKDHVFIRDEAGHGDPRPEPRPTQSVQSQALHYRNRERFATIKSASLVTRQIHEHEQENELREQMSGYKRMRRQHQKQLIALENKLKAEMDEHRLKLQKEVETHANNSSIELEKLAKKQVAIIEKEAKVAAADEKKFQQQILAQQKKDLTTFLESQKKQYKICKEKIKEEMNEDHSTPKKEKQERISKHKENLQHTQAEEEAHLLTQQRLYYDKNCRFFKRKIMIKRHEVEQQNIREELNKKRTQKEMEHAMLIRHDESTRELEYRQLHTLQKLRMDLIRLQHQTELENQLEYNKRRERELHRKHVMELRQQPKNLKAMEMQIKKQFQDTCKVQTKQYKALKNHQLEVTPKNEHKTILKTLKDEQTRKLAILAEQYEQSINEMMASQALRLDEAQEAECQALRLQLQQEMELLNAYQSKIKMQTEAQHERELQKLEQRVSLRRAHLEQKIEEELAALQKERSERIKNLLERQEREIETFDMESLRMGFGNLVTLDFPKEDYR
To be noted: at 10 µM.

For test [7], the target named is T3, Serine/threonine-protein kinase TBK1 (Homo sapiens) (UniProt Q9UHD2).
T3 sequence (whole entry): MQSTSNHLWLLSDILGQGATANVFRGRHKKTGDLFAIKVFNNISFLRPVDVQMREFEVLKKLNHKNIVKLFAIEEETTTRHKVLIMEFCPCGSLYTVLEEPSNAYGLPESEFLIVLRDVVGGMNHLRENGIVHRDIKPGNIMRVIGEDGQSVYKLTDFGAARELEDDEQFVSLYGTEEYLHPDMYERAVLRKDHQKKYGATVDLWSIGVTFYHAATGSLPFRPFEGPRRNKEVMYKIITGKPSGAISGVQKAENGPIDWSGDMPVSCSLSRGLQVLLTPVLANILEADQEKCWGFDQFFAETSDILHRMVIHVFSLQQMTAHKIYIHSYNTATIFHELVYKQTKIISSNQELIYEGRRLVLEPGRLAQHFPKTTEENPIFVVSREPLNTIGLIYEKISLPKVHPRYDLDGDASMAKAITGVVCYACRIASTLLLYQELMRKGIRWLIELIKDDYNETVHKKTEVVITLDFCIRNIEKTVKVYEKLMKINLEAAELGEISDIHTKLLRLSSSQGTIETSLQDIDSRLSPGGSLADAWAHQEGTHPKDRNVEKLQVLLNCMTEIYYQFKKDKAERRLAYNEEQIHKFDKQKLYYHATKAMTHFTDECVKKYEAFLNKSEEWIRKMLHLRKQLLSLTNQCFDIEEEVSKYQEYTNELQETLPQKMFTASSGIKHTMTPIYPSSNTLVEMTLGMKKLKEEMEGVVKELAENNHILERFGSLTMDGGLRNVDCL
Particulars: at 1 µM.

Test [8] concerns the target T3, Serine/threonine-protein kinase TBK1 (Homo sapiens). To be noted: at 10 µM.
Test [9] concerns the target T4, TGF-beta receptor type-1 (Homo sapiens) (UniProt P36897).
T4 sequence (whole entry): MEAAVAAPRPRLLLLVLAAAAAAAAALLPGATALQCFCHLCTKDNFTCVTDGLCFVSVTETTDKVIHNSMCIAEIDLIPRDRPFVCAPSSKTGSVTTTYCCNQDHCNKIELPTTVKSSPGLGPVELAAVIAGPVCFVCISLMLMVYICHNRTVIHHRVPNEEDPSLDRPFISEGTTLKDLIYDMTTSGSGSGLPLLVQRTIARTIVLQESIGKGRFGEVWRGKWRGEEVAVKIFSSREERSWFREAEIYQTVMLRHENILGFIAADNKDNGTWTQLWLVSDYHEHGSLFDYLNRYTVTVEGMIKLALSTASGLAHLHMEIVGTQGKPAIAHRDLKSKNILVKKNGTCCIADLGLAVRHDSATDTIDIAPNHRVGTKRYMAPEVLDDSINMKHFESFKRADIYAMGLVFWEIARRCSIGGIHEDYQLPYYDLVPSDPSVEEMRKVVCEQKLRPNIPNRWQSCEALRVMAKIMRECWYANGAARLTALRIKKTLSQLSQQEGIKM
To be noted: at 1 µM.

Test [10] has as its target T4, TGF-beta receptor type-1 (Homo sapiens). To be noted: at 10 µM.
Test [11] addresses Serine/threonine-protein kinase 33 (Homo sapiens) (UniProt Q9BYT3). To be noted: at 1 µM.
The target is the same in test [12]. To be noted: at 10 µM.
The target in test [13] is Tyrosine-protein kinase SYK (Homo sapiens) (UniProt P43405). To be noted: at 1 µM.
The target of test [14] is T5, Serine/threonine-protein kinase TAO1 (Homo sapiens) (UniProt Q7L7X3).
T5 sequence (whole entry): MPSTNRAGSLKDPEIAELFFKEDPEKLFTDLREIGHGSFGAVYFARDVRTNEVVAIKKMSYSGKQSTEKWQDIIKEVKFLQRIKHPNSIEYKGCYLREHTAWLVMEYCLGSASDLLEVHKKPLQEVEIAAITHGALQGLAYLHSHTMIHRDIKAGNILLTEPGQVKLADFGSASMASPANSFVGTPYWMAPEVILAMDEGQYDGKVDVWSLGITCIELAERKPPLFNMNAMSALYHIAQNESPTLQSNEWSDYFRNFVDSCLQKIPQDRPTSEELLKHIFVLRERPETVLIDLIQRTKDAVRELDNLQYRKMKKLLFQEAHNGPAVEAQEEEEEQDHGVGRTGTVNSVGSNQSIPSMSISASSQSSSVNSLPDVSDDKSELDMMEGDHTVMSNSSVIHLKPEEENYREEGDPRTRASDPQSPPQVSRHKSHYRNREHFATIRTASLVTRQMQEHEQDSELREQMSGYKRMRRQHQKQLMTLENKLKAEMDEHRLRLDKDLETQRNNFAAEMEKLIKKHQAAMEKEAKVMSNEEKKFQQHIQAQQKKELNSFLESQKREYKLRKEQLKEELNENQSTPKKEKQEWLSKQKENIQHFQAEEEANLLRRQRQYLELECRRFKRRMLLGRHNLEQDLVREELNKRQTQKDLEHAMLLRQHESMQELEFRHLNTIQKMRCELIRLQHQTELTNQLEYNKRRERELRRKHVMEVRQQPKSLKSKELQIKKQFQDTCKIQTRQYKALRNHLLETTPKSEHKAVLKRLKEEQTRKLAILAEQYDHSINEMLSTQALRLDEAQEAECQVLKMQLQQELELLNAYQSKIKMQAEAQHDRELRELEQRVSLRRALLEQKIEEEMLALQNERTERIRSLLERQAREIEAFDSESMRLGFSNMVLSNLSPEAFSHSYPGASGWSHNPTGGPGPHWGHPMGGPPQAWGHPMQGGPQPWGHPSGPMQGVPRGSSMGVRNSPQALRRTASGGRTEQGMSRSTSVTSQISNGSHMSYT
To be noted: at 1 µM.

Test [15] addresses T5, Serine/threonine-protein kinase TAO1 (Homo sapiens). Particulars: at 10 µM.
The target of test [16] is T6, Serine/threonine-protein kinase TAO2 (Homo sapiens) (UniProt Q9UL54).
T6 sequence (whole entry): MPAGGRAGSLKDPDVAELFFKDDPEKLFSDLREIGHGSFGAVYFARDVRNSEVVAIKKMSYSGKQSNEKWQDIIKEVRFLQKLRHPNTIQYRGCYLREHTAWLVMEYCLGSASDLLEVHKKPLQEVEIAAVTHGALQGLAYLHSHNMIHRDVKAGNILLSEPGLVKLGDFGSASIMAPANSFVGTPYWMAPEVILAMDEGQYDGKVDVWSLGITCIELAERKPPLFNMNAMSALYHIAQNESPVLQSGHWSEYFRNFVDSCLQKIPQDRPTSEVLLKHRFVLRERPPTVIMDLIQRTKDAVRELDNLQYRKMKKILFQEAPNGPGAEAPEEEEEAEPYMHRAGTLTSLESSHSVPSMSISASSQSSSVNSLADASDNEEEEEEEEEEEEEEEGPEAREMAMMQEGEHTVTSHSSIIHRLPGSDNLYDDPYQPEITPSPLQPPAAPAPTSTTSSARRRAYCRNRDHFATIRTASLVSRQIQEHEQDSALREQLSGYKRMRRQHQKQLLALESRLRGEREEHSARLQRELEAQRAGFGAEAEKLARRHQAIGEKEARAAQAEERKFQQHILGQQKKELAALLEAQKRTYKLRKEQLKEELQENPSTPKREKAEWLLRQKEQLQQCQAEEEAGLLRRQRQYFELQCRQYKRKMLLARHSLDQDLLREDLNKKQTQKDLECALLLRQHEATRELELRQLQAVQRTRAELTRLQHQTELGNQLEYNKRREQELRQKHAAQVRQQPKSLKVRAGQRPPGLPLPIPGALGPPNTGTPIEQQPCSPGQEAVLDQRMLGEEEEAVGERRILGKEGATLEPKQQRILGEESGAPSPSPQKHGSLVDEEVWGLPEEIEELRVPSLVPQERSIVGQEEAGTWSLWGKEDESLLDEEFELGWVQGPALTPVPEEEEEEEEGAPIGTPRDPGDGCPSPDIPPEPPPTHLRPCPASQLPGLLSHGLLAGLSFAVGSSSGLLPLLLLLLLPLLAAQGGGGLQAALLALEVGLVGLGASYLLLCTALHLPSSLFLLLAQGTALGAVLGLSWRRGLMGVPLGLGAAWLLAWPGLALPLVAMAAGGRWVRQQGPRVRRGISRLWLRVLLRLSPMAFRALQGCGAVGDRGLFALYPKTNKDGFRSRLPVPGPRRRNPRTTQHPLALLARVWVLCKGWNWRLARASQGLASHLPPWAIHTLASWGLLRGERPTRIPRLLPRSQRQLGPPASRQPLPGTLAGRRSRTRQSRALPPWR
Particulars: at 1 µM.

Test [17] has as its target T6, Serine/threonine-protein kinase TAO2 (Homo sapiens). Particulars: at 10 µM.
The target of test [18] is T2, Serine/threonine-protein kinase TAO3 (Homo sapiens). Particulars: at 1 µM.
Test [19] concerns the target Insulin-like growth factor 1 receptor (Homo sapiens) (UniProt P08069). To be noted: at 1 µM.
The target is the same in test [20]. Particulars: at 10 µM.

Chain of Serine/threonine-protein kinase PLK2 (Homo sapiens) (Q9NYY3 whole entry, looked up): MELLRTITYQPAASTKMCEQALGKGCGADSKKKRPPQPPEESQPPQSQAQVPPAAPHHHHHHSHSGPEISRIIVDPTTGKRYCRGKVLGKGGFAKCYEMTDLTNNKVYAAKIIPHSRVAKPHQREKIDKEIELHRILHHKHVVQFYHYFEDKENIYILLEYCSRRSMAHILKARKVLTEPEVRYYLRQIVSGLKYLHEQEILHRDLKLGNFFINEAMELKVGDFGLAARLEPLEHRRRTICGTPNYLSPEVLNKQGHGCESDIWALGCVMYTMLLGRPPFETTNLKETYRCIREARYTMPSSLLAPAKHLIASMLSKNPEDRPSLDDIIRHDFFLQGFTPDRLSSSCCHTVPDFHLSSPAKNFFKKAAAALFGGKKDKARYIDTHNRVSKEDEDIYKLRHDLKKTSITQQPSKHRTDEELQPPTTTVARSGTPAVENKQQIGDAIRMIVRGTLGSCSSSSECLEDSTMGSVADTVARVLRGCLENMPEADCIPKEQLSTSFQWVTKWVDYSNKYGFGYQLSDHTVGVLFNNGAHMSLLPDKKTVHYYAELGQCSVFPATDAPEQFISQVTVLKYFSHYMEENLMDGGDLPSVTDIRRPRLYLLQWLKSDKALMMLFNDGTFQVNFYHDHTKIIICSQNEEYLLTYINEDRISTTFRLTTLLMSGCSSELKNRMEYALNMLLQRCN
Chain of Serine/threonine-protein kinase 33 (Homo sapiens) (Q9BYT3 whole entry, looked up): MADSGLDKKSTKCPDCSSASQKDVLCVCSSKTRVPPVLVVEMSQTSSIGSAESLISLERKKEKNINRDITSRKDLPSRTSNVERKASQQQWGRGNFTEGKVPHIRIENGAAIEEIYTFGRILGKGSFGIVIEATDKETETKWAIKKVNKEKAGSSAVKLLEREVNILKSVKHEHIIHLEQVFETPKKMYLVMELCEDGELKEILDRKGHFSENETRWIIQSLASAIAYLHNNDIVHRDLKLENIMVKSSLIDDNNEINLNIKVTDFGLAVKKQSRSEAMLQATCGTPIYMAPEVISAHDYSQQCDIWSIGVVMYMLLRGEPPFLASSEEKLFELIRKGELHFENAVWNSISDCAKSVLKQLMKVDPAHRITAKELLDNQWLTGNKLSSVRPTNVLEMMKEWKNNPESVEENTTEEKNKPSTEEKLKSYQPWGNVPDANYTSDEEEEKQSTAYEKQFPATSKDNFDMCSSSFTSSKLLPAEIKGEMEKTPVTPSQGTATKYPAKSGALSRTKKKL
Chain of Insulin-like growth factor 1 receptor (Homo sapiens) (P08069 31-736 limits assumed): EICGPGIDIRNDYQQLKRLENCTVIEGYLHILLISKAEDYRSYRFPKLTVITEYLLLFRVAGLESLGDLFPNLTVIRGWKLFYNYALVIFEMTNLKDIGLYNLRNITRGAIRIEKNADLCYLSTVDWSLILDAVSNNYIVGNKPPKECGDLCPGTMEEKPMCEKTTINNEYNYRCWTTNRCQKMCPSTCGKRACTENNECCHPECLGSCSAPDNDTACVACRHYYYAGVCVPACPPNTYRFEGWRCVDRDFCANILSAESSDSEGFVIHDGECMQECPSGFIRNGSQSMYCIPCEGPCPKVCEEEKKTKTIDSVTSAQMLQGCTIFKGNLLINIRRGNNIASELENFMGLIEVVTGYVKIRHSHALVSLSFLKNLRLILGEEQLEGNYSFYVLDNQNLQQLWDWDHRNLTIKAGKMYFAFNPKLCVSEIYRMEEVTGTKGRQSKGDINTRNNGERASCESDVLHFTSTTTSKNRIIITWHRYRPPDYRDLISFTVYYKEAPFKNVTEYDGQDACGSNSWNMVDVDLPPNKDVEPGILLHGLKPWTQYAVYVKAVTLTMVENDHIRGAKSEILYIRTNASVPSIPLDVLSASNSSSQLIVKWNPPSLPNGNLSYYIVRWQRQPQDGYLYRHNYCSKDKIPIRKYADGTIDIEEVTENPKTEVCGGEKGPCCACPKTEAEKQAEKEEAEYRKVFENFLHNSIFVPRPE
Chain of Insulin-like growth factor 1 receptor (Homo sapiens) (P08069 741-1367 limits assumed): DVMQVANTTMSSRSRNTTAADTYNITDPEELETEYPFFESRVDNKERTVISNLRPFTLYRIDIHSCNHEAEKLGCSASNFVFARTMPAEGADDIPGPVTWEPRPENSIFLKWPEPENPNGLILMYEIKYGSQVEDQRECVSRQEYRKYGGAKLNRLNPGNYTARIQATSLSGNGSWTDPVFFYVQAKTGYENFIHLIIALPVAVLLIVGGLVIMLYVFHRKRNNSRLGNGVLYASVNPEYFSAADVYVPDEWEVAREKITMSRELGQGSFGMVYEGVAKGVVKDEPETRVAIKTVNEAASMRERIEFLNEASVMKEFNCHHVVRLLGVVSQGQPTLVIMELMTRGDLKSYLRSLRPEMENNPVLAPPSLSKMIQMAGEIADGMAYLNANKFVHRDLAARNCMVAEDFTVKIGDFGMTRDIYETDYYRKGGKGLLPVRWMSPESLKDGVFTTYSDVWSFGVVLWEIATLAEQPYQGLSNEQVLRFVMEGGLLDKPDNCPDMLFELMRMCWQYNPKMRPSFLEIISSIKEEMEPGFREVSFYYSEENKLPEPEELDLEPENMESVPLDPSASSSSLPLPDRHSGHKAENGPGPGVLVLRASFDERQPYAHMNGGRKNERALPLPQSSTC

Turning to `c1cc(-c2cnn3cc(-c4ccc(OCCN5CCCCC5)cc4)cnc23)ccn1`, the residual activity in test [1] was determined as 82%; in test [2], 85%; in test [3], 59%; in test [4], 57%; in test [5] it was 13%; in test [6], 82%. Further, the residual activity in test [7] worked out at 64%; in test [8] it was 13%; in [9], 78%; in [10] it was 30%.
For the molecule `C[S+]([O-])c1ccc(-c2nc(-c3ccc(F)cc3)c(-c3ccncc3)[nH]2)cc1` (stereo not given), the residual activity in test [11] worked out at 106%; in test [12] it was 109%; in test [1], 116%; in [2] it was 103%; in [13], 112%; in test [3], 101%. The residual activity in test [4] was 106%; in [5] it was 101%; in test [14] it was 100%; in test [15] it was 77%; in [16] it was 111%; in test [17] it was 79%. In addition, the residual activity in test [18] is 108%; in test [6], 79%; in test [7], 124%; in test [8], 111%; in [9], 130%; in test [10], 77%. For the same molecule, the residual activity in test [19] was determined as 117%; in test [20], 122%.
